From PubChem
FLuc counter = inhibits or activates purified firefly luciferase, miR-21 counter-screen | P08659 | purified FLuc, Km substrates, luminescence inhibition | Potency, µM (doses to about 57.5 µM), actives largely listed as inhibitors | 360,000 tested, 6.9% active; also: nearly all actives have a fitted effect of over 55% in size
Target sequence (P08659 whole entry, looked up): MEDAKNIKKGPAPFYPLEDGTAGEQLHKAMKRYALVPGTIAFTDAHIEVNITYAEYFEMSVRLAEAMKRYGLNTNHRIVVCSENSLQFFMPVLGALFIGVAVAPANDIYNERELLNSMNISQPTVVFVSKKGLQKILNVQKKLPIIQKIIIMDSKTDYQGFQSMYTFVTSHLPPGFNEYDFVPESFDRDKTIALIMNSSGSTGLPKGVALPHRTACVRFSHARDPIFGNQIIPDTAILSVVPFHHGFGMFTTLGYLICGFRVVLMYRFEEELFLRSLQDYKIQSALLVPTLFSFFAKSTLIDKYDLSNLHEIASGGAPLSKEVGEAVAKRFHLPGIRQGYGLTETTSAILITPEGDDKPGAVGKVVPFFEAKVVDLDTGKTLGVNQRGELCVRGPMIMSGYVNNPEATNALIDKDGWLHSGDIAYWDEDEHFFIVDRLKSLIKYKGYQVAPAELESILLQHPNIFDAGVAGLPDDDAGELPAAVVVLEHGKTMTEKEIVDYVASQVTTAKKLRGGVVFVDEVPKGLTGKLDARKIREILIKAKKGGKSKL
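Biochemical qHTS of compounds, final roughly 60 µM downward over six points, against 10 nM purified firefly luciferase using Km concentrations of substrates (10 uM D-luciferin, 10 uM ATP) in Tris acetate pH 7.5 buffer; luminescence output.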
ELG1 genotox = induces genotoxicity in HEK293T cells with luciferase-tagged ELG1; HEK293T ELG1-luciferase reporter, luminescence, 16 h; 330,000 tested, 1.3% active; AID 504466; Potency, µM (doses to about 46 µM), actives largely listed as activators; also: nearly all actives have a fitted effect of over 60% in size
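HEK293T cells expressing luciferase-tagged ELG1 were exposed to compound or DMSO vehicle for 16 hr at 37 °C and 5% CO2. Luciferase activity was then measured with ONE-Glo after 30 min at room temperature.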
SMN2 splice enh = enhancers of SMN2 splice variant expression | HEK293 SMN2-luciferase splicing reporter, luminescence, 30-36 h | Potency, µM (series often up to 46.1 µM), hits mostly activators | 210,000 tested, 2.8% active | AID 1458; also: nearly all actives have a fitted effect of over 55% in size
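qHTS luciferase splicing reporter: luminescence rises when SMN2 exon 7 is included in transfected HEK293 cells. Compound exposure lasted 30-36 h at 37C, with 4.5 mM final sodium butyrate as control, followed by a ONE-Glo read.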
NPC1 prom act = activators of NPC1 promoter; Potency, µM (doses to about 9.22 µM), most hits filed as activators; Huh7 NPC1 promoter luciferase reporter, 24 h; 320,000 tested, 2.4% active; AID 485313; also: nearly all actives have a fitted effect of over 60% in size
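Quantitative HTS used a cell-based reporter: Huh7 cells stably bearing the NPC1 promoter upstream of luciferase were treated with compounds for 24 h, and promoter activation was read as luminescence.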
Rab9 prom act = activates the Rab9 promoter | Huh7 Rab9 promoter-luciferase reporter, luminescence, 24 h | Potency, µM (doses to about 9.22 µM), hits mostly activators | 320,000 tested, 2.8% active | AID 485297; also: nearly all actives have a fitted effect of over 60% in size
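Rab9 promoter-driven luciferase in stably transfected Huh7 cells; 1500 cells/well rested 2 h, exposed to compound in DMSO for 24 h at 37 °C, 5% CO2. Luminescence read 10 min after adding luciferase reagent at ambient temperature.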
ELG1 repair inh = ELG1-dependent DNA repair inhibition | HEK293T ELG1-luciferase reporter, luminescence, 16 h; DNA damage induced by 5-fluorouridine | Potency, µM (doses to about 46.1 µM), usual class: inhibitors | 330,000 tested, 2.3% active; also: nearly all actives have a fitted effect of over 55% in size
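DMSO vehicle served as the neutral condition. Each well held 2,000 cells given 5-fluorouridine plus compound; after 16 hr at 37 °C/5% CO2, ONE-Glo was added and luciferase measured 30 min later.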
Hits are given with their value; [ ] = remark or other dose. A selection: hits, their analogues and other compounds. The true share with any hit is near 9.3%. Calls follow the shape of the dose curve; as a rule, active = well fitted curve in the direction sought with a large enough effect; inconclusive = small, poorly fitted or top-dose-only effect, or another doubt; inactive = no such curve, though single readings can be large; an effect the other way counts as inactive or inconclusive.

Results for c1ccc2sc(NCC3CCCO3)nc2c1 (configuration not stated) ?
FLuc counter: 21µM; ELG1 genotox: inconclusive; SMN2 splice enh: 10µM; NPC1 prom act: 2.2µM; Rab9 prom act: 1.4µM; ELG1 repair inh: inconclusive

What do the screens show for `CC(C)c1ccc(OCC(=O)Nc2cccc(C(=O)Nc3ccccc3C(=O)O)c2)cc1`?
FLuc counter: 21µM; ELG1 genotox: inactive; SMN2 splice enh: inactive; NPC1 prom act: inactive; Rab9 prom act: inactive; ELG1 repair inh: inactive

What do the screens show for `COc1ccc(C(=O)Cc2cc(OC)c(OC)cc2[N+](=O)[O-])cc1`?
FLuc counter: 9.5µM; ELG1 genotox: inactive; SMN2 splice enh: inconclusive; NPC1 prom act: inconclusive; Rab9 prom act: inconclusive; ELG1 repair inh: inconclusive

What do the screens show for `COc1ccccc1CNC(=O)C1CCC(=O)N1C(C)C` (configuration not stated)?
FLuc counter: inactive; ELG1 genotox: inactive; NPC1 prom act: inactive; Rab9 prom act: inactive; ELG1 repair inh: inactive

What do the screens show for `CC(=O)c1ccc(NC(=O)CCNC(=O)c2ccc(Cl)cc2)cc1`?
FLuc counter: inactive; ELG1 genotox: inactive; NPC1 prom act: inactive; Rab9 prom act: inactive[1.84 µM]; ELG1 repair inh: inactive

What do the screens show for `CCOCCCNS(=O)(=O)c1ccc(NC(=O)C2CC(=O)N(c3ccc(C)cc3)C2)cc1` (configuration not stated)?
FLuc counter: inactive; ELG1 genotox: inactive; SMN2 splice enh: inactive; NPC1 prom act: inactive; Rab9 prom act: inactive; ELG1 repair inh: inactive

Results for CCN(CC)C(=O)[C@H]1CC(CC(=O)NCCCn2ccnc2)C(=O)N2CCc3c([nH]c4ccccc34)[C@]12C (some centres not stated) ?
ELG1 genotox: inactive; ELG1 repair inh: inactive

What do the screens show for `COC(=O)C1CCN(c2csc3ccc(C)cc3c2=O)CC1`?
FLuc counter: 6µM

Results for COc1ccc(/C=N/Nc2nc(N)cc(Cl)n2)cc1OC ?
FLuc counter: 16.9µM; ELG1 genotox: inactive; SMN2 splice enh: inactive; NPC1 prom act: inactive; Rab9 prom act: inactive; ELG1 repair inh: inactive

Results for O=C(O)c1cc(-c2ccco2)nc2ccc(Br)cc12 ?
FLuc counter: 19µM; ELG1 genotox: inactive; SMN2 splice enh: inactive; NPC1 prom act: inactive; Rab9 prom act: inactive; ELG1 repair inh: inconclusive

Results for Cc1ncc(CO)c(/C=N/NC(=O)c2cc(Br)ccc2O)c1O ?
FLuc counter: inconclusive; ELG1 genotox: inconclusive; SMN2 splice enh: inactive; NPC1 prom act: inactive; Rab9 prom act: inactive; ELG1 repair inh: 16.4µM

How did CCOCC(=O)Nc1ccc(-c2cn3cccnc3n2)cc1 do in these assays?
FLuc counter: inconclusive; ELG1 genotox: inactive; SMN2 splice enh: inactive; NPC1 prom act: inactive; Rab9 prom act: inactive; ELG1 repair inh: inactive

What do the screens show for `Cc1cc(C)c(C(=O)COC(=O)c2ccc([N+](=O)[O-])o2)cc1C`?
FLuc counter: inactive; ELG1 genotox: inactive; SMN2 splice enh: inactive; NPC1 prom act: inactive; Rab9 prom act: inactive; ELG1 repair inh: inactive

What do the screens show for `Cc1ccc2sc(NNC(=O)C3COc4ccccc4O3)nc2c1C` (configuration not stated)?
FLuc counter: inactive; ELG1 genotox: inactive; SMN2 splice enh: 10µM; NPC1 prom act: inactive; Rab9 prom act: inactive; ELG1 repair inh: inactive

How did Cc1ccc(C(=O)c2oc3ccccc3c2N)cc1 do in these assays?
FLuc counter: 17µM; ELG1 genotox: inconclusive; SMN2 splice enh: 13µM; NPC1 prom act: inconclusive; Rab9 prom act: inconclusive; ELG1 repair inh: inconclusive

How did Cc1ccc2nc(SCC(=O)Nc3cccc(S(=O)(=O)N(C)C)c3)[nH]c2c1 do in these assays?
FLuc counter: inconclusive; ELG1 genotox: inactive; SMN2 splice enh: inactive; NPC1 prom act: inactive; Rab9 prom act: inactive; ELG1 repair inh: inconclusive

How did Cc1ccc(C)c(CN2CCC(CNC(=O)CCc3nnc4ccc(N5CCC(C)CC5)nn34)CC2)c1 do in these assays?
FLuc counter: inactive; ELG1 genotox: inactive; NPC1 prom act: inactive; Rab9 prom act: inactive; ELG1 repair inh: inactive

How did Cc1ccccc1NC(=O)c1ccc2nc(N3CCOCC3)sc2c1 do in these assays?
FLuc counter: inactive; ELG1 genotox: inactive; NPC1 prom act: inactive; Rab9 prom act: inconclusive; ELG1 repair inh: inconclusive

What do the screens show for `Clc1ccc(-c2ccc(CN3CCCCC3)o2)cc1`?
FLuc counter: inconclusive; ELG1 genotox: inactive; NPC1 prom act: inactive; Rab9 prom act: inactive; ELG1 repair inh: inconclusive

What do the screens show for `O=C(N=Nc1c(O)[nH]c2ccccc12)c1ccc(CN2CCOCC2)cc1`?
FLuc counter: inconclusive; ELG1 genotox: inactive; SMN2 splice enh: inactive; NPC1 prom act: inactive; Rab9 prom act: inactive; ELG1 repair inh: inactive

What do the screens show for `CN1C(=O)/C(=C/C=C2\SCCN2C)N(C)C1=S`?
FLuc counter: 17µM; ELG1 genotox: 15µM; SMN2 splice enh: inconclusive; NPC1 prom act: 3.2µM; Rab9 prom act: 2.5µM; ELG1 repair inh: inconclusive

What do the screens show for `CC(C)CCNC(=O)C(=O)Nc1ccccc1`?
FLuc counter: inconclusive; ELG1 genotox: inconclusive; SMN2 splice enh: inconclusive; NPC1 prom act: 3.5µM; Rab9 prom act: 1.6µM; ELG1 repair inh: inconclusive

What do the screens show for `CN(C(=O)C1CCOC1)c1nnc(-c2ccncc2)s1` (configuration not stated)?
FLuc counter: inactive; ELG1 genotox: inactive; SMN2 splice enh: inconclusive; NPC1 prom act: inactive; Rab9 prom act: inactive; ELG1 repair inh: inactive

Results for Cc1ccc(NC(=O)c2ccc(Cl)c(N3C(=O)CCC3=O)c2)cc1 ?
FLuc counter: inconclusive; ELG1 genotox: inactive; NPC1 prom act: inactive; Rab9 prom act: inactive; ELG1 repair inh: inactive

How did CCOC(=O)c1c(NC(=O)C2=C(C)NC(=S)NC2c2ccc(CC)cc2)sc(C)c1C (configuration not stated) do in these assays?
FLuc counter: inactive; ELG1 genotox: inactive; SMN2 splice enh: inactive; NPC1 prom act: inactive; Rab9 prom act: inactive; ELG1 repair inh: 6.5µM

What do the screens show for `Cc1ccc(C(=O)Nc2nc(=O)n(C(=O)C3CC3)s2)cc1`?
FLuc counter: 19µM; ELG1 genotox: inactive; SMN2 splice enh: inactive; NPC1 prom act: inactive; Rab9 prom act: inactive; ELG1 repair inh: inactive

Results for O=C1N[C@@H](c2ccccc2)COC(=O)[C@H](Cc2ccc(F)cc2)CC/C=C/C[C@H]1CC(=O)N(CCO)Cc1ccccc1 ?
ELG1 genotox: inactive; ELG1 repair inh: inconclusive

How did CCCc1nnc(SCC(=O)Nc2ccccc2Cl)n1CC1CCCO1 (configuration not stated) do in these assays?
FLuc counter: inactive; ELG1 genotox: inactive; NPC1 prom act: inactive; Rab9 prom act: inactive; ELG1 repair inh: inactive

Results for Cc1nn(-c2ccccc2)c(C)c1C(=O)NCc1ccc(S(N)(=O)=O)cc1 ?
FLuc counter: inactive; ELG1 genotox: inactive; NPC1 prom act: inactive; Rab9 prom act: inactive; ELG1 repair inh: inactive

Results for O=C(N/N=C/C(Br)=C/c1ccccc1)c1ccncc1 ?
FLuc counter: 24µM; ELG1 genotox: inactive; NPC1 prom act: inactive; Rab9 prom act: inactive; ELG1 repair inh: inconclusive
